Here are results for 7 sequences from publication PMC7862700, “An all-to-all approach to the identification of sequence-specific readers for epigenetic DNA modifications on cytosine”.

What all share (experiment): DAPPL (digital affinity profiling via proximity ligation, sequencing); 10 mM Tris-HCl pH 7.5, 50 mM NaCl, 1 mM DTT, 4% glycerol, room temperature, 30 min; GST-TFs on glutathione beads, 16-mer random dsDNA library, 0.1% formaldehyde crosslink after washing; high values mean tight binding
Common to all, as to conditions: protein: recombinant; tags: N-terminal GST; dsDNA, one strand shown

One test has as its target T1, ERF (Homo sapiens, UniProt P50548 1-548).
T1 sequence: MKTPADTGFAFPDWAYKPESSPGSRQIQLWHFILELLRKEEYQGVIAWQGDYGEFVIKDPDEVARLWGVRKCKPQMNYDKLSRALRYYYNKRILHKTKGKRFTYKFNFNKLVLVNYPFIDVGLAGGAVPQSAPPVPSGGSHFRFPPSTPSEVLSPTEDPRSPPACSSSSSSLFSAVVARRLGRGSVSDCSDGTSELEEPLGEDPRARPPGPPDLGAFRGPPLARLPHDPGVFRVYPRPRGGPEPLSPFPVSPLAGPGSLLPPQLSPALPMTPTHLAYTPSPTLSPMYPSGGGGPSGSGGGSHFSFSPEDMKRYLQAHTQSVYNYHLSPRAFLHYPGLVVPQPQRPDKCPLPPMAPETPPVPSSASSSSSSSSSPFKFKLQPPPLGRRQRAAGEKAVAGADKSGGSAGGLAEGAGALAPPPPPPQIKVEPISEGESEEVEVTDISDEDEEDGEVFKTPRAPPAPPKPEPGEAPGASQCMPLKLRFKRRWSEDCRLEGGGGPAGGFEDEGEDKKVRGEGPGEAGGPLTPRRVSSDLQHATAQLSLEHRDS
An outline of the steps: (§1)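 Binding signal is each hexamer's read frequency for a factor divided by its frequency in the tag-only sample. The factors were GST-fused human transcription factors from yeast, captured on glutathione beads, DNA-barcoded and pooled with that sample. Pools were incubated with 200 nmole of a random double-stranded 16-mer DNA library in Tris/NaCl/DTT/glycerol buffer at room temperature for 30 min, then washed, crosslinked with 0.1% formaldehyde, proximity-ligated with BsaI/T4 ligase (1 h, 37 °C), PCR-amplified and sequenced on an Illumina NextSeq500.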

Another test addresses T2, ETV3L (Homo sapiens, UniProt Q6ZN32 1-361).
T2 sequence: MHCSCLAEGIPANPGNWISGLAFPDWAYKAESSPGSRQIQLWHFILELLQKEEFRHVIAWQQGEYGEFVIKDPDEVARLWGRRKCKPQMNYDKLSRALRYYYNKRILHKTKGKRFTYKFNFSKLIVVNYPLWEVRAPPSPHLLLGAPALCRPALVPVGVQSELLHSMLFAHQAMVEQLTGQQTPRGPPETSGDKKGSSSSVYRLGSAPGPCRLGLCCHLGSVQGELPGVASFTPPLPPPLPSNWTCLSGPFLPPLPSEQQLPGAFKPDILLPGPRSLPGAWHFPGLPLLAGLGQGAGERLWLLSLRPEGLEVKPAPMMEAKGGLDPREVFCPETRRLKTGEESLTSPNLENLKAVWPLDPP
The procedure, abridged:
as §1

A further test has as its target T3, ETS2 (Homo sapiens, UniProt P15036 1-469).
T3 sequence: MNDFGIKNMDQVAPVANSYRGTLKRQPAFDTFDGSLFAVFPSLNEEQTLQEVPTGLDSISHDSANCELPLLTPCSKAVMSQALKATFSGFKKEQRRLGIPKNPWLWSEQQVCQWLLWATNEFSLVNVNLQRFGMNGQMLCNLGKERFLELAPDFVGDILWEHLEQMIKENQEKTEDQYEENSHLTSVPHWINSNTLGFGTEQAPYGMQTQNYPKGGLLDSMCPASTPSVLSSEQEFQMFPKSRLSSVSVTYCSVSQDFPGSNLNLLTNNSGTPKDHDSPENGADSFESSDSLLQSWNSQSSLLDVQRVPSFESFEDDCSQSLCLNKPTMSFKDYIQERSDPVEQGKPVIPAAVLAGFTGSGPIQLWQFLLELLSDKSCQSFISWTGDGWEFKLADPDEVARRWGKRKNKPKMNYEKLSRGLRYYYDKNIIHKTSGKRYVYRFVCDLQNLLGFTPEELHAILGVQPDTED
The procedure, abridged: as §1

A further test has as its target T4, SPDEF (Homo sapiens, UniProt O95238 1-335).
T4 sequence: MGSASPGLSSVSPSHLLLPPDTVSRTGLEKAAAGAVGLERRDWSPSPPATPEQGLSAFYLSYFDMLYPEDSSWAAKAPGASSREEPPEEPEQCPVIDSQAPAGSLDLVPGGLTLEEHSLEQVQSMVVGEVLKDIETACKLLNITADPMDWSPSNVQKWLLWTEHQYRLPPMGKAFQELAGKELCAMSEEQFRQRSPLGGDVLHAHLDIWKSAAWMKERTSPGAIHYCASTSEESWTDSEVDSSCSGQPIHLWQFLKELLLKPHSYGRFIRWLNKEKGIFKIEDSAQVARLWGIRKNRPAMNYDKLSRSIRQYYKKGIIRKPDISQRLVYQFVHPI
An outline of the steps:
as §1

Another test has as its target T5, ETV7 (Homo sapiens, UniProt Q9Y603 1-341).
T5 sequence: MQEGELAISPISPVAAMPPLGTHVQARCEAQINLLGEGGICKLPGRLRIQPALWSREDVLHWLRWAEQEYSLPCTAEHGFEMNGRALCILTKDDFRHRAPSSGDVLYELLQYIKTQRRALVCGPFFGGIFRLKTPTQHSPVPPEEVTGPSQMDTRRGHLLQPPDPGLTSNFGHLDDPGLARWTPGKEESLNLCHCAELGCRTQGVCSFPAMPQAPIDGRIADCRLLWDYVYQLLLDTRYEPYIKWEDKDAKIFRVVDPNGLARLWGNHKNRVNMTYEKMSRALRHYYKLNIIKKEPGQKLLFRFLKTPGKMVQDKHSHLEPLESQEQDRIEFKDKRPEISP
The procedure, abridged:
as §1

The target of a further test is T6, ELF5 (Homo sapiens, UniProt Q9UKW6-2 1-255).
T6 sequence: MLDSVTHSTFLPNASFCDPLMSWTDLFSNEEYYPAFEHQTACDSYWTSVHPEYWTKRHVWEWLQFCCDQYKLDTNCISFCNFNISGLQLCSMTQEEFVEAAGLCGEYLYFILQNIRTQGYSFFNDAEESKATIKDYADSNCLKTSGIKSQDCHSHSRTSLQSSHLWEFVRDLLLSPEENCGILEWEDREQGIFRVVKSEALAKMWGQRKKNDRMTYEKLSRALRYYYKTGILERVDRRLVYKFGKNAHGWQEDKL
The procedure, abridged: as §1

A further test has as its target T7, ETV3 (Homo sapiens, UniProt P41162-2 1-143).
T7 sequence: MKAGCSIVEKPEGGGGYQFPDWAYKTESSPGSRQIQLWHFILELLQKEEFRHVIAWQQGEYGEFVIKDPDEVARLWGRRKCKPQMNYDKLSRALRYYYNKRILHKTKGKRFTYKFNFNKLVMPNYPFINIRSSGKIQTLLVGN
An outline of the steps:
as §1

The target in the next test is ETV6 (Homo sapiens, UniProt P41212 1-452). An outline of the steps:
as §1

Chain of ETV6 (P41212 whole entry): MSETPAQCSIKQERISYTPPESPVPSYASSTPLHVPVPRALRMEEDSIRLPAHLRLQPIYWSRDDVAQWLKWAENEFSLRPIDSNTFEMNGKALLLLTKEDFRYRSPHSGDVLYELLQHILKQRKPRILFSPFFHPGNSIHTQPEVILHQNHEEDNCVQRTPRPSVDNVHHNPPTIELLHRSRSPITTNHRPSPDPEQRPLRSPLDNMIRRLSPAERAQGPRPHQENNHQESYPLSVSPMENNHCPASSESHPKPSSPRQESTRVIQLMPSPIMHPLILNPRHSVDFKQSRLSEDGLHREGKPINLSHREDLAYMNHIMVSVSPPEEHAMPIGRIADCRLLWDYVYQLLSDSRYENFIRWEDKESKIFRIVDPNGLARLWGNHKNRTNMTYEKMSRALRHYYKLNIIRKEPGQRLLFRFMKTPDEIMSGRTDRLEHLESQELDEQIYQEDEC

As for CTTTAG, the binding signal in the test with ERF was 1.16 fold enrichment (6-mer frequency, TF over GST control); with ETV3L it was 1.23 fold enrichment (6-mer frequency, TF over GST control); in the test with ETS2, 1.17 fold enrichment (6-mer frequency, TF over GST control); in the test with SPDEF, 1.02 fold enrichment (6-mer frequency, TF over GST control); with ETV7, 1.2 fold enrichment (6-mer frequency, TF over GST control); in the test with ELF5 it was 1.05 fold enrichment (6-mer frequency, TF over GST control). Moreover, the binding signal in the test with ETV3 was 1.28 fold enrichment (6-mer frequency, TF over GST control); with ETV6, 1.21 fold enrichment (6-mer frequency, TF over GST control).
Turning to ACAACA, the binding signal is 1.31 fold enrichment (6-mer frequency, TF over GST control) with ERF; 1.17 fold enrichment (6-mer frequency, TF over GST control) in the test with ETV3L; 1.18 fold enrichment (6-mer frequency, TF over GST control) in the test with ETS2; 1.19 fold enrichment (6-mer frequency, TF over GST control) in the test with SPDEF; 1.23 fold enrichment (6-mer frequency, TF over GST control) with ETV7; 1.22 fold enrichment (6-mer frequency, TF over GST control) in the test with ELF5. Also, the binding signal was 1.27 fold enrichment (6-mer frequency, TF over GST control) in the test with ETV3 and 1.29 fold enrichment (6-mer frequency, TF over GST control) with ETV6.
For the sequence TTCCCC, the binding signal with ERF is 1.46 fold enrichment (6-mer frequency, TF over GST control); in the test with ETV3L, 1.69 fold enrichment (6-mer frequency, TF over GST control); in the test with ETS2, 1.64 fold enrichment (6-mer frequency, TF over GST control); in the test with SPDEF, 1.43 fold enrichment (6-mer frequency, TF over GST control); in the test with ETV7, 1.43 fold enrichment (6-mer frequency, TF over GST control); in the test with ELF5, 2.17 fold enrichment (6-mer frequency, TF over GST control). Besides, the binding signal was 1.89 fold enrichment (6-mer frequency, TF over GST control) with ETV3 and 1.73 fold enrichment (6-mer frequency, TF over GST control) with ETV6.
As to TCTCAA, the binding signal was 1.22 fold enrichment (6-mer frequency, TF over GST control) with ERF; 1.28 fold enrichment (6-mer frequency, TF over GST control) with ETV3L; 1.25 fold enrichment (6-mer frequency, TF over GST control) with ETS2; 1.23 fold enrichment (6-mer frequency, TF over GST control) with SPDEF; 1.17 fold enrichment (6-mer frequency, TF over GST control) in the test with ETV7; 1.15 fold enrichment (6-mer frequency, TF over GST control) with ELF5. For the same sequence, the binding signal was 1.3 fold enrichment (6-mer frequency, TF over GST control) with ETV3 and 1.27 fold enrichment (6-mer frequency, TF over GST control) with ETV6.
As for ACTTAA, the binding signal with ERF is 1.26 fold enrichment (6-mer frequency, TF over GST control); in the test with ETV3L, 1.16 fold enrichment (6-mer frequency, TF over GST control); with ETS2, 1.19 fold enrichment (6-mer frequency, TF over GST control); with SPDEF, 1.17 fold enrichment (6-mer frequency, TF over GST control); in the test with ETV7, 1.27 fold enrichment (6-mer frequency, TF over GST control); in the test with ELF5, 1.16 fold enrichment (6-mer frequency, TF over GST control). The binding signal was 1.17 fold enrichment (6-mer frequency, TF over GST control) with ETV3 and 1.21 fold enrichment (6-mer frequency, TF over GST control) in the test with ETV6.
Consider CCATTC, for which the binding signal with ERF was 1.14 fold enrichment (6-mer frequency, TF over GST control); with ETV3L, 1.06 fold enrichment (6-mer frequency, TF over GST control); in the test with ETS2, 1.13 fold enrichment (6-mer frequency, TF over GST control); with SPDEF, 1.13 fold enrichment (6-mer frequency, TF over GST control); with ETV7, 1.16 fold enrichment (6-mer frequency, TF over GST control); with ELF5, 1.11 fold enrichment (6-mer frequency, TF over GST control). Moreover, the binding signal with ETV3 is 1.1 fold enrichment (6-mer frequency, TF over GST control); with ETV6, 1.12 fold enrichment (6-mer frequency, TF over GST control).
On to CCCCGA, for which the binding signal with ERF was 1.15 fold enrichment (6-mer frequency, TF over GST control); in the test with ETV3L it was 1.23 fold enrichment (6-mer frequency, TF over GST control); in the test with ETS2, 1.07 fold enrichment (6-mer frequency, TF over GST control); with SPDEF, 1.05 fold enrichment (6-mer frequency, TF over GST control); with ETV7, 1.06 fold enrichment (6-mer frequency, TF over GST control); with ELF5, 1.13 fold enrichment (6-mer frequency, TF over GST control). Moreover, the binding signal with ETV3 was 1.05 fold enrichment (6-mer frequency, TF over GST control); in the test with ETV6 it was 1.11 fold enrichment (6-mer frequency, TF over GST control).
